Where “and” joins values, the source holds several entries; their conditions need not be identical. Equal entries are not always repeated. Results filed as inconclusive are left out. Some compounds were tested as several samples or in several runs, with calls that do not always agree. Calls of active or inactive are those of the source. Unless noted, calls come from the whole dose curve; as a rule, active = well fitted curve in the direction sought with a large enough effect; inconclusive = small, poorly fitted or top-dose-only effect, or another doubt; inactive = no such curve, though single readings can be large; an effect the other way counts as inactive or inconclusive.
Experiments:
[1] = target: Cellular tumor antigen p53 (Homo sapiens) (UniProt P04637); assay: Primary qHTS for small molecule compounds that upregulate eGFP-tagged delta133p53alpha (in N-terminal) cells. (AID 2060322); conditions: NCI-H358 eGFP-delta133p53alpha fluorescence, 24 h; activation: stronger effect = higher value; note: nearly all actives have a fitted effect of over 75% in size; note: potency is the fitted concentration of half-maximal effect;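 for activation: cells pre-induced with doxycycline then dosed without doxycycline; 0% = DMSO vehicle and 100% = reference activator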
Outline: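 NCI-H358 cells pre-induced 24 h with 10 ng/ml doxycycline for eGFP-delta133p53alpha, plated dox-free and exposed 24 h at 37C to titrated compounds. Fixed, Hoechst-stained; gated GFP peak intensity by laser scanning cytometry, normalized to DMSO (0%) and 57.5 uM 5-azacytidine (100%).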

[2] = target: Aldehyde dehydrogenase, mitochondrial (Homo sapiens) (UniProt P05091); assay: qHTS for Inhibitors of the Aldehyde Dehydrogenase Family (ALDH2) Validation screens (AID 2061302; active = well fitted inhibition curve with a large enough effect; title and protocol of this record describe different tests;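 note: plate controls were DMSO vehicle for no effect and maximal DPI positive control response for full effect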); conditions: ALDH inhibition qHTS; series mostly up to 42.6 µM
[3] = BET inhibitor-based combinations targeting novel dependencies in MECOM-rearranged (r) AML: SET-2 cell line (AID 2202231); conditions: SET-2 AML cells viability, CellTiter-Glo luminescence, 48 h; viability: stronger effect = lower value, concentration not given here; note: nearly all actives have a fitted effect of over 35% in size; note: potency is the fitted concentration of half-maximal effect;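 for viability: plate controls were DMSO treated cells for no effect and wells without cells for full effect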
Outline: (§1)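 AML cell lines seeded at 500 cells/well, treated with 11-point dose curves for 48 h. Viability by CellTiter-Glo luminescence, normalised to DMSO and empty wells; activity expressed as AUC and per-cell-line Z-transformed AUC.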

[4] = BET inhibitor-based combinations targeting novel dependencies in MECOM-rearranged (r) AML: HNT-34 cell line (AID 2202234); conditions: HNT-34 AML viability, CellTiter-Glo luminescence, 48 h; series mostly up to 46 µM; note: nearly all actives have a fitted effect of over 35% in size; note: potency is the fitted concentration of half-maximal effect
Outline: (§2)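 Cells at 500/well were exposed for 48 hr to MIPE v5.0 drugs as 11-point dose curves. Viability was read by CellTiter-Glo luminescence and normalized to DMSO and empty-well controls. Activity was expressed as AUC and per-cell-line Z-AUC.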

[5] = target: Retinaldehyde dehydrogenase 3 (Homo sapiens) (UniProt P47895); assay: qHTS for Inhibitors of the Aldehyde Dehydrogenase Family (ALDH1A3) Validation screen (AID 2061312); conditions: ALDH1A3 enzyme inhibition qHTS validation, fluorescence; series mostly up to 84.7 µM; note: nearly all actives have a fitted effect of over 45% in size; note: potency is the fitted concentration of half-maximal effect; for activity change, negative = inhibition: % is set by controls: 0 for no effect and ±100 for the full control effect
[6] = BET inhibitor-based combinations targeting novel dependencies in MECOM-rearranged (r) AML: OCI-AML3 cell line (AID 2202232); conditions: CellTiter-Glo luminescence, 48 h; Potency: OCI-AML3 viability; series mostly up to 46 µM; note: nearly all actives have a fitted effect of over 35% in size; note: potency is the fitted concentration of half-maximal effect
Outline: as §1

[7] = BET inhibitor-based combinations targeting novel dependencies in MECOM-rearranged (r) AML: UCSD-AML1 cell line (AID 2202235); conditions: UCSD-AML1 AML cells viability, CellTiter-Glo, 48 h; series mostly up to 46 µM; note: nearly all actives have a fitted effect of over 40% in size; note: potency is the fitted concentration of half-maximal effect
Outline: as §2

[8] = BET inhibitor-based combinations targeting novel dependencies in MECOM-rearranged (r) AML: AML-191 cell line (AID 2202236; note: nearly all actives have a fitted effect of over 35% in size; note: potency is the fitted concentration of half-maximal effect); conditions: AML-191 viability, CellTiter-Glo luminescence, 48 h; series mostly up to 46 µM
Outline: as §1

[9] = BET inhibitor-based combinations targeting novel dependencies in MECOM-rearranged (r) AML: AML-194 cell line (AID 2202237; note: nearly all actives have a fitted effect of over 40% in size; note: potency is the fitted concentration of half-maximal effect); conditions: AML-194 (MECOM-r AML) viability, CellTiter-Glo, 48 h; series mostly up to 46 µM
Outline: as §1

[10] = BET inhibitor-based combinations targeting novel dependencies in MECOM-rearranged (r) AML: MV-4-11 cell line (AID 2202233); conditions: MV-4-11 AML viability, CellTiter-Glo luminescence, 48 h; series mostly up to 46 µM; note: nearly all actives have a fitted effect of over 45% in size; note: potency is the fitted concentration of half-maximal effect
Outline: as §2

[11] = target: Aldehyde dehydrogenase, mitochondrial (Homo sapiens) (UniProt P05091); assay: qHTS for Inhibitors of the Aldehyde Dehydrogenase Family (ALDH2) Confirmatory screens (AID 2061303; active = well fitted inhibition curve with a large enough effect; title and protocol of this record describe different tests; note: nearly all actives have a fitted effect of over 45% in size; note: potency is the fitted concentration of half-maximal effect; for activity change, negative = inhibition: % is set by controls: 0 for no effect and ±100 for the full control effect); conditions: ALDH inhibition qHTS; series mostly up to 45.4 µM
[12] = qHTS for Inhibitors of the Aldehyde Dehydrogenase Family (ALDH1A2, ALDH1A3, ALDH2, ALDH3A1) (AID 2061307); conditions: ALDH inhibition qHTS; series mostly up to 50.3 µM; note: nearly all actives have a fitted effect of over 50% in size; for Potency: test system not described further here; potency is the fitted concentration of half-maximal effect; for activity change, negative = inhibition: % is set by controls: 0 for no effect and ±100 for the full control effect
[13] = target: Aldehyde dehydrogenase, mitochondrial (Homo sapiens) (UniProt P05091); assay: qHTS for Inhibitors of the Aldehyde Dehydrogenase Family (ALDH2) Primary screen (AID 2061308); conditions: ALDH2 enzyme inhibition qHTS, 1536-well; series mostly up to 56 µM; note: nearly all actives have a fitted effect of over 55% in size; note: potency is the fitted concentration of half-maximal effect;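 for activity change, negative = inhibition: plate controls were vehicle for no effect and reference inhibitor for full effect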
[14] = target: Retinaldehyde dehydrogenase 3 (Homo sapiens) (UniProt P47895); assay: qHTS for Inhibitors of the Aldehyde Dehydrogenase Family (ALDH1A3) Confirmatory screens (AID 2061311); conditions: ALDH inhibition qHTS; series mostly up to 46 µM; note: nearly all actives have a fitted effect of over 60% in size; note: potency is the fitted concentration of half-maximal effect; for activity change, negative = inhibition: % is set by controls: 0 for no effect and ±100 for the full control effect
[15] = target: Retinal dehydrogenase 2 (Homo sapiens) (UniProt O94788); assay: qHTS for Inhibitors of the Aldehyde Dehydrogenase Family (ALDH1A2) Confirmation screens (AID 2061314); conditions: ALDH1A2 enzyme inhibition qHTS confirmation; series mostly up to 45.9 µM; note: nearly all actives have a fitted effect of over 65% in size; note: potency is the fitted concentration of half-maximal effect
[16] = target: Retinaldehyde dehydrogenase 3 (Homo sapiens) (UniProt P47895); assay: qHTS for Inhibitors of the Aldehyde Dehydrogenase Family (ALDH1A3) Primary screen (AID 2061315); conditions: ALDH inhibition qHTS; series mostly up to 56 µM; note: potency is the fitted concentration of half-maximal effect;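 for activity change, negative = inhibition: plate controls were DMSO vehicle for no effect and reference inhibitor for full effect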
[17] = target: Aldehyde dehydrogenase 1A1 (Homo sapiens) (UniProt P00352); assay: qHTS for Inhibitors of the Aldehyde Dehydrogenase Family (ALDH1A1) Confirmatory screens (AID 2061316); conditions: ALDH inhibition qHTS; series mostly up to 47.3 µM; note: nearly all actives have a fitted effect of over 65% in size; note: potency is the fitted concentration of half-maximal effect

Sequence of Cellular tumor antigen p53 (Homo sapiens) (P04637 whole entry, looked up): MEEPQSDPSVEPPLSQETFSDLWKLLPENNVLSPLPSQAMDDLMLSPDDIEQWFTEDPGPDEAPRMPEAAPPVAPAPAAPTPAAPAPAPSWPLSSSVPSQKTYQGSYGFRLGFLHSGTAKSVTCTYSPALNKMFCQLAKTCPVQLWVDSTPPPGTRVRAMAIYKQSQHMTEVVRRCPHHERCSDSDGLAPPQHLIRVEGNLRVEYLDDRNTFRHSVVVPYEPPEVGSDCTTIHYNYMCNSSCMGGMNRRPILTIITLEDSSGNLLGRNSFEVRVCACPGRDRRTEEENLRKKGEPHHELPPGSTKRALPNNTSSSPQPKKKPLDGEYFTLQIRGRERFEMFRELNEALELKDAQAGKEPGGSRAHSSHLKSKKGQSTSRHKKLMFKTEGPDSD

O=C(Nc1nc2ccccc2n1CCN1CCOCC1)c1cccc([N+](=O)[O-])c1
inactive: activation [1] 5.07% and -24.4% | Potency [2] | viability [3] 112% | Potency [4]

CN1CCC(=C2c3ccccc3CC(=O)c3sccc32)CC1
inactive: activation [1] 59.8% and 8.47% and -42.7% | Potency [2] | Potency [5] | viability [3] 112% | Potency [7] | Potency [8] | Potency [9]
active: Potency [6] 18.6 µM

CN(C)CCC=C1c2ccccc2C=Cc2ccccc21
active: Potency [6] 16.6 µM | Potency [10] 20.9 µM | Potency [4] 16.6 µM
inactive: activation [1] 5.02% and 17.3% | Potency [2] | Potency [5] | Potency [7]

Nc1nc2ccc(OC(F)(F)F)cc2s1
inactive: activation [1] -8.55% and 47.5% | Potency [2] | Potency [5]
active: Potency [6] 20.9 µM | Potency [10] 23.5 µM | Potency [4] 16.6 µM | Potency [7] 26.3 µM

CCN(CC)CCOCCOC(=O)C(CC)(CC)c1ccccc1
inactive: activation [1] -4.3% | Potency [11] | Potency [12] | Potency [13] | activity change, negative = inhibition [14] -17.9% [at 0.022 µM] | Potency [5] | Potency [15] | Potency [16] | Potency [17]

NC(CO)C(=O)NNCc1ccc(O)c(O)c1O (centres undefined)
inactive: activation [1] -10.9% and -15.4% and 9.06% | Potency [2] | Potency [10] | Potency [4] | Potency [7] | Potency [9]

C#CC(=O)N(c1ccc(OC)cc1OC)C(C(=O)NCC(=O)OCC)c1cccs1 (centres undefined)
active: Potency [1] 7.57 µM
inactive: Potency [11] | Potency [12]

Cn1c(=O)c(-c2c(Cl)cccc2Cl)cc2cnc(Nc3ccc(N4CCOCC4)cc3)nc21
inactive: activation [1] -42.1% | Potency [2] | Potency [5]

NCc1ccc(OCCCc2sc(-c3ccc4c(c3)/C(=N/Nc3nc5ccccc5s3)CCC4)nc2C(=O)O)cc1
inactive: activation [1] 7.64% | Potency [11] | Potency [12] | Potency [15] | Potency [9]
active: Potency [13] 31.6 µM | Potency [14] 14.2 µM | Potency [5] 7.08 µM | Potency [3] 0.332 µM | Potency [4] 0.166 µM | Potency [7] 0.209 µM

CC(C)c1ccc2c(c1)c(SC(C)(C)C)c(CC(C)(C)C(=O)O)n2Cc1ccc(Cl)cc1
active: Potency [6] 20.9 µM | Potency [10] 20.9 µM | Potency [4] 23.5 µM | Potency [8] 20.9 µM
inactive: activation [1] 10.9% and -49% | Potency [2] | Potency [5] | Potency [7]

O=c1[nH]cc(F)c(=O)[nH]1
inactive: activation [1] -32.6% and 6.33% | Potency [2] | Potency [5]
active: Potency [3] 10.5 µM | Potency [10] 6.61 µM

Cc1oncc1C(=O)Nc1ccc(C(F)(F)F)cc1
active: Potency [4] 16.6 µM
inactive: activation [1] -3.35% and -18.5% and -19% | Potency [2] | Potency [7]

Cc1ccc(S(=O)(=O)c2ccc([N+](=O)[O-])o2)cc1
active: Potency [1] 8.49 µM | Potency [11] 1.59 µM | Potency [12] 0.708 µM | Potency [13] 0.562 µM | Potency [14] 11.2 µM | Potency [5] 1.41 µM | Potency [15] 3.98 µM | Potency [17] 0.504 µM

O=C(CCN1CCN(C(=O)OCc2cc(Cl)cc(Cl)c2)CC1)c1ccc2[nH]c(=O)oc2c1
252 nM (active) and inactive: Potency [15]
active: Potency [11] 283 nM and 5.62 µM | Potency [12] 0.201 µM | Potency [13] 0.158 µM | Potency [14] 1.42 µM | Potency [17] 0.252 µM | Potency [6] 18.6 µM
inactive: activation [1] 10.1% | Potency [5] | Potency [16] | viability [3] 95.2%

CN1CCN(CCCN2c3ccccc3Sc3ccc(C(F)(F)F)cc32)CC1
active: Potency [3] 16.6 µM | Potency [6] 16.6 µM | Potency [10] 20.9 µM
inactive: activation [1] -19.8% and -3.33% and -47.4% | Potency [2] | Potency [7]

COc1cc(CC2COC(c3ccc(OC4OC(CO)C(O)C(O)C4O)c(OC)c3)C2CO)ccc1O (centres undefined)
inactive: activation [1] -20.6% | Potency [11] | Potency [12] | Potency [13] | Potency [15]
active: Potency [14] 11 µM | Potency [16] 8.91 µM

COCc1nc2c([nH]1)c(=O)n(C)c(=O)n2CC(C)C
inactive: activation [1] 12.4% | Potency [2] | Potency [5]

COc1cc(O)c2c(c1)C1OC1C[C@H](O)[C@H](O)C(=O)/C=C\C[C@H](C)OC2=O (some centres undefined)
inactive: Potency [11] | Potency [12] | Potency [13] | Potency [14] | Potency [5]
active: Potency [1] 21.3 µM

COC(=O)C1=C(C)NC(C)=C(C(=O)OC(C)(C)CN(C)CCC(c2ccccc2)c2ccccc2)C1c1cccc([N+](=O)[O-])c1 (centres undefined)
inactive: activation [1] 17.5% | Potency [2] | Potency [5]

NC(=O)[C@H]1CCS[C@@H]2C[C@]3(CCCN3C(=O)Cc3ccc(NC(=O)COc4ccc(Cl)cc4Cl)cc3)C(=O)N12
inactive: activation [1] 19% | Potency [11] | Potency [12] | Potency [13] | Potency [14] | Potency [5] | Potency [15] | Potency [16] | Potency [17]
active: Potency [3] 14.8 µM | Potency [10] 7.42 µM | Potency [7] 7.42 µM | Potency [8] 5.25 µM | Potency [9] 6.61 µM

COC(=O)[C@]1(Cc2ccc(O)c(CC=C(C)C)c2)OC(=O)C(O)=C1c1ccc(O)cc1
inactive: activation [1] 1.53% | Potency [11] | Potency [12] | Potency [13] | Potency [15]
active: Potency [14] 12.3 µM

COc1cc2c3c(cc4ccccc4c3c1O)NC2=O
active: Potency [14] 14.2 µM
inactive: activation [1] -8.93% | Potency [11] | Potency [12] | Potency [13]

N#Cc1ccc(C(=O)N2CCC3(CC2)N=C(N)c2c(F)ccc(F)c2N3)cn1
inactive: activation [1] 6.21% | Potency [11] | Potency [12] | Potency [13] | Potency [14] | Potency [5] | Potency [15] | Potency [16] | Potency [17]

CN(C)S(=O)(=O)c1ccc2c(c1)/C(=C/c1cc3c([nH]1)CCCC3)C(=O)N2
active: Potency [1] 6.75 µM
inactive: Potency [2] | Potency [5]

CCCCC1CCN(CCCN2C(=O)CCc3ccccc32)CC1
inactive: activation [1] -5.25% | Potency [11] | Potency [12] | Potency [13] | Potency [14] | Potency [5] | Potency [15] | Potency [16] | Potency [17]

Cc1onc(-c2c(Cl)cccc2Cl)c1C(=O)N[C@@H]1C(=O)N2[C@@H]1SC(C)(C)[C@@H]2C(=O)O
inactive: activation [1] -9.21% and 6.21% | Potency [11] | Potency [12] | Potency [13] | Potency [14] | Potency [5] | Potency [16] | Potency [17]

COC(=O)[C@@]1(c2ccc(C)cc2)C[C@H]1CN1CCC(O)(c2ccccc2)CC1
inactive: activation [1] 0.477% | Potency [11] | Potency [12] | Potency [13] | Potency [14] | Potency [5] | Potency [15] | Potency [16] | Potency [17]

NC(Cc1c[nH]c2ccccc12)C(=O)NC(CCC(=O)O)C(=O)O (centres undefined)
inactive: activation [1] -0.955% | Potency [11] | Potency [12] | Potency [13] | Potency [14] | Potency [5] | Potency [15] | Potency [16] | Potency [17]

O=c1[nH]c2cccc(N3CCN(Cc4ccc(-c5ccccc5)cc4)CC3)c2o1
inactive: activation [1] -3.82% | Potency [11] | Potency [12] | Potency [13] | Potency [14] | Potency [5] | Potency [15] | Potency [16] | Potency [17]

O=c1c(O)c(-c2ccc(O)c(O)c2)oc2cc(O)cc(O)c12
inactive: activation [1] -2.54% and -9.6% and 3.95% | Potency [2] | viability [3] 113% | Potency [6] | Potency [10] | Potency [4] | Potency [7] | Potency [8] | Potency [9]
